From PubChem BioAssay
Sampled rows, rich in hits. Any-hit rate of the full collection: about 2%.
p53 PUMA act – mutant p53 pathway re-activators, primary screen, cell-based, SW480, luciferase, single point, HTS; 28,000 tested, 1.5% active; activation, % at 9.98 µM; SW480 PUMA-promoter luciferase, p53 mutant reactivation; AID 624151, 2012; in the data active = activation above about 52%; inconclusive = no clear call, values can overlap the other calls
STK33 inh – STK33 kinase inhibitors, primary screen, biochemical, luminescence, ADP-Glo, MBP substrate. Serine/threonine-protein kinase 33 (Homo sapiens), Q9BYT3. inhibition, % at 12.5 µM. 27,000 tested, 0.44% active; in the data active = inhibition above about 20%; inconclusive = no clear call, values can overlap the other calls
ID4 binder – binders of human ID4 protein, primary screen, biochemical, small molecule microarray, single point | DNA-binding protein inhibitor ID-4 (Homo sapiens), P47928 | Flag-ID4 binding, fluorescence F/B | calls only | 31,000 tested, 1.2% active; call rule not given here;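 also: a binder raises fluorescence above local background on the spot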
Target sequence (P47928 whole entry, looked up): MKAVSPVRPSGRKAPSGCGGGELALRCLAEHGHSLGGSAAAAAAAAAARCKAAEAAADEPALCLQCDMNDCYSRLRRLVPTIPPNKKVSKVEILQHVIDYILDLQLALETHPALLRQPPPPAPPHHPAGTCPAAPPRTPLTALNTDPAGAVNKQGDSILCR
* hit, by the source's call; i = inactive; ? = inconclusive; . = no result given; + = active, no number.

SMILES	p53 PUMA act	STK33 inh	ID4 binder
Cc1ccc(NC(=O)COc2ccc(Cl)cc2Cl)c([N+](=O)[O-])c1	-60	7	i
COC(=O)c1ccccc1NC(=O)COc1ccc(C)cc1C	4	2	i
CCn1c(SCC(=O)Nc2ccc(Br)c(C)c2C)nnc1-c1ccccc1C	-11	-1	i
COc1c(N2CCNC(C)C2)c(F)cc2c(=O)c(C(=O)O)cn(C3CC3)c12 (stereo unspecified)	.	3	+
CCCC[C@H]1OB(O)C[C@H]2C1=C(COc1ccccc1)Cn1c(=O)n(-c3ccccc3)c(=O)n12	.	.	+
CS(=O)(=O)N(CC(=O)Nc1ccc(Oc2ccccc2)cc1)c1ccc(F)c(Cl)c1	-4	-3	i
C/C=C(/C)C(=O)O[C@H]1[C@H](OC(=O)/C=C/c2ccccc2)[C@@]23C(CC1(C)C)[C@]1(CCC4[C@@]5(C)CC[C@H](O[C@@H]6O[C@H](C(=O)O)[C@@H](O)[C@H](O[C@@H]7O[C@H](CO)[C@H](O)[C@H](O)[C@H]7O[C@@H]7O[C@@H](C)[C@H](O)[C@@H](O)[C@H]7O[C@@H]7OC[C@](O)(CO)[C@H]7O)[C@H]6O[C@@H]6O[C@H](CO)[C@H](O)[C@H](O)[C@H]6O)C(C)(C)C5CC[C@@]4(C)[C@]1(C)C[C@H]2O)O[C@H]3O (stereo partly specified)	.	-2	.
c1coc(-c2nn3c(C4COc5ccccc5O4)nnc3s2)c1 (stereo unspecified)	8	-2	i
O=c1[nH]c(=S)c2c(n1N1CCOCC1)CCC2	1	.	+
COc1cc(/C=C2\Oc3cc(O)cc(O)c3C2=O)cc(OC)c1O	.	88*	.
N#Cc1c(-c2ccccc2)cc2c(c1N)c(=O)oc1ccccc12	.	2	.
O=C(CN(c1ccc(F)cc1)S(=O)(=O)c1ccc2c(c1)OCCO2)N1CCc2ccccc2C1	6	3	i
Cc1ccc(C2C(C#N)=C(N)OC(C3CC3)=C2C#N)cc1 (stereo unspecified)	.	-3	.
CN1C(C(=O)Nc2ccccn2)C(=O)c2ccccc2S1(=O)=O (stereo unspecified)	-4	1	i
Cc1cc(Cl)cc(Cl)c1OCC(=O)Nc1ccccc1[N+](=O)[O-]	10	1	i
CCOc1ccccc1CNCc1ccccn1	10	-6	i
O=C(CC1NC(=O)NC1=O)Nc1ccc(F)cc1 (stereo unspecified)	-2	-7	i
Cn1c(NCc2cc(Br)ccc2O)nc2ccccc21	?	5	i
N#Cc1ccccc1NC(=O)COc1ccccc1[N+](=O)[O-]	30	-2	i
Cc1ccnc(SCC(=O)Nc2oc(-c3ccccc3)c(-c3ccccc3)c2C#N)n1	10	-6	i
COC(=O)C[C@H]1C(C)(C)C2(Cl)O[C@@]34CC2C(=O)[C@]1(C)C3CC[C@]1(C)C4=CC(=O)O[C@H]1c1ccoc1 (stereo partly specified)	.	1	.
Cc1oc(-c2ccc(Cl)cc2)cc1COC(=O)Nc1ccccc1	28	.	i
Cc1cc(=O)oc2cc(NC(=S)NCc3ccccn3)ccc12	81*	2	i
N#Cc1ccc(C(=O)Cn2cc(C(F)(F)F)ccc2=O)cc1	.	-3	.
COC(=O)c1ccccc1NC(=O)c1cc(-c2ccccn2)nc2c(C)c(Cl)ccc12	-13	-4	i
SMILES	p53 PUMA act	STK33 inh	ID4 binder
CC(C)(C)c1ccc(OCC(=O)Nc2ncn[nH]2)c(Br)c1	47	2	i
Cc1ccc(N(C(C)C(=O)Nc2cccc(C)c2C)S(C)(=O)=O)cc1 (stereo unspecified)	-3	0	i
c1ccc(-c2nsc(NC3Cc4ccccc4C3)n2)cc1	109*	.	i
COCC1=C2[C@@H](c3ccccc3)OB(O)C[C@@H]2n2c(=O)n(-c3ccccc3)c(=O)n2C1	.	.	i
CC(C)C[C@@H]1NC(=O)[C@@H]2C[C@H](C(=O)NCc3ccc(F)cc3)[C@H](c3cccc(OCCO)c3)N2C1=O	.	5	i
CC(C)(C)C(=O)CSc1nnc(-c2cnccn2)s1	.	-2	.
CC1CCc2c(sc3ncnc(NCCc4nc5ccccc5[nH]4)c23)C1 (stereo unspecified)	-9	3	i
Cc1ccc2nc(-c3cccc(NC(=O)COc4ccc([N+](=O)[O-])cc4)c3)oc2c1	72*	7	i
CNC[C@H]1Oc2ncc(C#Cc3cccc(OC)c3)cc2C(=O)N([C@@H](C)CO)C[C@H]1C	1	.	i
COc1ccccc1OCC(=O)Nc1oc(-c2ccccc2)c(-c2ccccc2)c1C#N	-13	-3	+
C[C@@H]1CN([C@H](C)CO)C(=O)c2cc(NS(=O)(=O)c3cn(C)cn3)ccc2O[C@H]1CN(C)Cc1ccccc1	12	.	i
Cn1nnnc1SCC(=O)Nc1ncccn1	8	3	i
Cc1[nH]c(=S)[nH]c(=O)c1Cc1ccc(C(=O)O)o1	0	-2	+
CCC(NC(=O)c1cc(OC)c(OC)c(OC)c1)C12CC3CC(CC(C3)C1)C2 (stereo unspecified)	.	-2	.
CN1/C(=C\C=C2\C(=O)Oc3ccccc3C2=O)C(C)(C)c2ccccc21	105*	.	i
CCc1ccc(CCC(=O)Nc2ccc(I)cc2)o1	13	0	i
CC(=O)c1cccc(NC(=O)Nc2nn(Cc3c(F)cccc3Cl)cc2Br)c1	-55	0	i
COc1cccc(-c2nn(C)c3sc(C(=O)N4CCCCCC4)cc23)c1	4	.	i
COc1ccc2c(=O)c(CC(=O)O)coc2c1	.	2	i
Cc1[nH]c2ccccc2c1C(=O)CSc1nc2ccccc2o1	31	1	i
Cc1ccc(O)c(NC(=O)c2nc3ncccn3n2)c1	58*	3	i
CCC[C@H]1CC2=C(C[C@@H](CC)CC3=C1C(=O)OC3=O)C(=O)OC2=O	-12	.	i
CCCCC/C=C\C/C=C\CCCCCCCC(=O)NCC(=O)O	.	0	+
COCC1CC(c2ccccc2)OC(c2ccc(NC(=O)CCCCCCC(=O)O)cc2)O1 (stereo unspecified)	.	.	+
C[C@H](CCC(=O)O)[C@H]1CCC2[C@@H]3CC[C@@H]4C[C@H](O)CC[C@]4(C)C3C=C[C@@]21C (stereo partly specified)	-5	-12	i
SMILES	p53 PUMA act	STK33 inh	ID4 binder
Cc1cc2nc(SCc3nc4ccccc4[nH]3)[nH]c2cc1C	?	0	i
C=C1C(=O)OC2CC1C(OC(C)=O)C/C(C)=C\CC/C(C)=C\CC[C@]2(C)O (stereo partly specified)	.	2	.
Cc1ccc(Nc2nc(Nc3ccc(C)cc3)nc(Sc3nnc(C)s3)n2)cc1	19	0	i
O=C(Nc1ccccc1C(=O)NCc1ccco1)c1ccc(-c2ccccc2)cc1	58*	0	i
COc1ccc(CCC(=O)c2ccc(OC)cc2O)cc1	59*	-2	i
C[C@@H]1O[C@@H](O[C@H]2[C@H](O[C@H]3CC[C@@]4(C)C(CC[C@]5(C)C4CC=C4C6CC(C)(C)CC[C@]6(C(=O)O)CC[C@]45C)[C@]3(C)CO)OC[C@H](O)[C@@H]2O)[C@H](O)[C@H](O)[C@H]1O (stereo partly specified)	-62	-9	i
COc1ccc(C#Cc2ccc3c(c2)[C@]2(C(=O)N3)[C@H](C(=O)N3CCCCCCC3)[C@H]3C(=O)O[C@H](c4ccccc4)[C@H](c4ccccc4)N3[C@@H]2c2ccccc2OCCO)cc1	.	30*	.
O=C(NC1CCN(C(=O)c2c(Cl)cccc2Cl)CC1)C1CCCCC1	.	1	.
CCCCc1c(-c2ccc(OC)cc2)[nH]c2nccnc12	.	17	i
CC(=O)c1cccc(NC(=O)C2CCCN(S(=O)(=O)c3ccccc3)C2)c1 (stereo unspecified)	-4	2	+
CSc1ccc(C2C(C(=O)c3sc(C)nc3C)C(=O)C(=O)N2Cc2cccnc2)cc1 (stereo unspecified)	28	-1	+
